# From PubChem BioAssay
# Several values for one entry are separate records, joined by “and”; a condition that tells them apart may be missing. Identical values can stand only once. Activity calls are given as the source filed them.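 Rule for the calls, unless noted: active = thallium flux through the channel raised or lowered by more than 3 SD from vehicle-only wells, actives on both sides; inactive = the rest.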
# Columns and labels:
# [1] = P. berghei load reduction in hepatocytes – cell-based, HepG2, luciferase luminescence, HepG2 viability, primary screen (AID 624349; in the data active = parasite load remaining mostly below about 12%, no sharp cut-off; inactive = mostly above about 10%;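 note: 100% = mean of DMSO negative control wells on the same plate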); conditions: P. berghei liver stage in HepG2, luciferase luminescence, concentration not given here; parasite load remaining: stronger effect = lower value; viability: measured here: HepG2 viability without parasites
# [2] = signal quenchers or enhancers, Cy5 substrate/SSB – biochemical, NIH Clinical Collection, E. coli SSB, artefact control for HCV NS3 helicase inhibitor project (AID 743268; call rule not given here); conditions: Cy5-oligo bound E. coli SSB, fluorescence interference
# [3] = system: Hepatitis C virus NS3 helicase; assay: blockers of NS3h binding to DNA – biochemical, fluorescence polarization, NIH Clinical Collection, primary screen (AID 743270; call rule not given here); conditions: NS3 helicase binding to Cy5-dT15 DNA, stronger effect = higher value, concentration not given here
# [4] = target: Single-stranded DNA-binding protein (Escherichia coli (strain K12)) (UniProt P0AGE0); assay: SSB-ssDNA binding inhibitors – biochemical, fluorescence polarization, NIH Clinical Collection, counter-screen for HCV NS3 helicase inhibitor project (AID 743271; in the data active = inhibition above about 28%); conditions: E. coli SSB-DNA binding, stronger effect = higher value, concentration not given here
# [5] = compounds distorting NS3 helicase fluorescence signal – biochemical, NIH Clinical Collection, artefact control for HCV NS3 helicase inhibitor project (AID 743272; call rule not given here;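 note: HCV NS3 helicase with a Cy5 labelled single stranded DNA probe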); conditions: fluorescence interference counterscreen, HCV NS3 helicase assay; stronger effect = lower value
# [6] = system: Neuropilin-2 / VEGF-C interaction (human); assay: small molecules blocking Neuropilin-2/VEGF-C interaction – biochemical, microplate binding format, z-score (AID 743281; call rule not given here); conditions: microplate NRP2/VEGF-C binding assay; stronger effect = lower value
# [7] = modulation of C. elegans fzo-1 (AID 1259413; call rule not given here;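 note: fzo-1 mutant C. elegans worms in liquid wells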); conditions: C. elegans fzo-1 modulator screen, mean read-out; stronger effect = higher value
# [8] = viability loss with induced miR-34 in A549 – imaging, A549 dox-inducible miR-34, nuclei and caspase counts, primary screen (AID 1347080;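 active = compounds whose cell count with miR-34 switched on is under 0.7 times the count with it off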); conditions: A549 miR-34 inducible, Hoechst nuclei count, 48 h
# [9] = MELAS cybrid and Rieske KO viability enhancers – cell-based, MELAS cybrids, Rieske KO mouse fibroblasts, CellTiter-Glo, primary screen (AID 1508586;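 active = mean z-score across replicates of 1.96 or higher in either the MELAS or the Rieske mutant cell line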;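 note: z relative to plate mean and SD of compound and empty wells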); conditions: low glucose
# [10] = galactose survival enhancers in mitochondrial complex I cybrids – cell-based, galactose medium, ATP luminescence, primary screen (AID 1645843;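 active = z-score of at least 1.8 in each of two replicates, scored against plate mean and spread of sample wells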;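 note: positive z means more ATP and so rescue of galactose-driven cybrid death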); conditions: complex I mutant cybrid cells, 72 h, stronger effect = higher value
# F380Y = assay: BK channel mutant inhibitors and activators – cell-based, U2OS BacMam, thallium flux, beta subunits, selectivity assay, profiling panel (AID 1259406); conditions: U2OS BacMam BK variants, at 30 µM;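 note: initial slope of Thallos dye fluorescence rise after thallium is added; log ratio against the mean of 0.3% DMSO vehicle wells on the same plate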
# F380Y/beta1 = assay: as above; conditions: U2OS BacMam BK variants, at 30 µM
# F380Y/beta2Delta = assay: as above; conditions: U2OS BacMam BK variants, at 30 µM
# F380Y/beta4 = assay: as above; conditions: U2OS BacMam BK variants, at 30 µM
# [11] = target: Calcium-activated potassium channel subunit alpha-1 (Homo sapiens) + Leucine-rich repeat-containing protein 26 (Homo sapiens) (UniProt Q12791+Q2I0M4); assay: as above; conditions: U2OS BacMam BK variants, F380Y/Slo1WT/gamma1, at 30 µM
# R275C = assay: as above; conditions: U2OS BacMam BK variants, at 30 µM
# R275C/beta1 = assay: as above; conditions: U2OS BacMam BK variants, at 30 µM
# R275C/beta2Delta = assay: as above; conditions: U2OS BacMam BK variants, at 30 µM
# R275C/beta4 = assay: as above; conditions: U2OS BacMam BK variants, at 30 µM
# R275C/Slo1WT/beta2 = assay: as above; conditions: U2OS BacMam BK variants, at 30 µM
# [12] = stronger effect = lower value, cell number ratio, induced over uninduced
# [13] = measured here: relative caspase fold change +Dox/-Dox
# [14] = measured here: total cells with miR-34 induction, stronger effect = lower value
# [15] = measured here: total cells without miR-34 induction
# [16] = MELAS cybrid survival, CellTiter-Glo 48 h, stronger effect = higher value
# [17] = Rieske KO mouse fibroblast survival, CellTiter-Glo 72 h
# Sequence of Calcium-activated potassium channel subunit alpha-1 (Homo sapiens) + Leucine-rich repeat-containing protein 26 (Homo sapiens) (Q2I0M4 whole entry, looked up, one chain of several): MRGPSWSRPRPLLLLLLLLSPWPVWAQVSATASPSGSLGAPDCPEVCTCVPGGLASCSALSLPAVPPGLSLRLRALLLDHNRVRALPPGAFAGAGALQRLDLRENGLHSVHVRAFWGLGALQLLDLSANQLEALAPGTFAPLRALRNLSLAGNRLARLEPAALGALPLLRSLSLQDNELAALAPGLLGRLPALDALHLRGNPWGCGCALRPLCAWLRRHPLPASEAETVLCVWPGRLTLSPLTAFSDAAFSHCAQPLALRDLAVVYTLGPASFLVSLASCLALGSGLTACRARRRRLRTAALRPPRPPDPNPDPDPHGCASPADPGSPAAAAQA
smiles,measurement,setting,value
O=C1C(c2c(O)[nH]c3ccccc23)=Nc2ccccc21,parasite load remaining,[1],27.8% (inactive)
same,viability,[1],67.8%
same,fluorescence ratio,[2],1.08 (inactive)
same,inhibition,[3],26.5% (active)
same,inhibition,[4],18.4% (inactive)
same,fluorescence ratio,[5],1.13 (inactive)
same,outcome,[6],inactive
same,mean signal,[7],275 (inactive)
same,fold change,[8]; [12],0.964 (inactive) and 0.92 (inactive) and 0.909 (inactive)
same,fold change,[8]; [13],1.03 and 0.816 and 0.7
same,cell count,[8]; [14],8910 and 4890 and 7650
same,cell count,[8]; [15],9240 and 5320 and 8410
same,z-score,[9]; [16],-0.237 (inactive)
same,z-score,[9]; [17],-0.638
same,z-score,[10],-0.25 (inactive)
same,log fold change Tl+ flux,F380Y,0.00735 (inactive)
same,log fold change Tl+ flux,F380Y/beta1,0.00413 (inactive)
same,log fold change Tl+ flux,F380Y/beta2Delta,-0.012 (inactive)
same,log fold change Tl+ flux,F380Y/beta4,0.0357 (inactive)
same,log fold change Tl+ flux,[11],-0.019 (inactive)
same,log fold change Tl+ flux,R275C,0.0422 (inactive)
same,log fold change Tl+ flux,R275C/beta1,0.013 (inactive)
same,log fold change Tl+ flux,R275C/beta2Delta,-0.00188 (inactive)
same,log fold change Tl+ flux,R275C/beta4,0.0134 (inactive)
same,log fold change Tl+ flux,R275C/Slo1WT/beta2,0.0591 (inactive)
CC1CNc2c(cccc2S(=O)(=O)N[C@@H](CCCN=C(N)N)C(=O)N2CC[C@@H](C)C[C@@H]2C(=O)O)C1 (some centres undefined),parasite load remaining,[1],91.7% (inactive) and 25.6% (inactive)
same,viability,[1],75.9% and 68%
same,fluorescence ratio,[2],1.01 (inactive)
same,inhibition,[3],-2.77% (inactive)
same,inhibition,[4],-0.1% (inactive)
same,fluorescence ratio,[5],0.96 (inactive)
same,z-score,[6],-1.46 (inactive)
same,mean signal,[7],269 (inactive)
same,fold change,[8]; [12],0.891 (inactive)
same,fold change,[8]; [13],1.15
same,cell count,[8]; [14],10400
same,cell count,[8]; [15],11700
same,z-score,[9]; [16],-0.605 (inactive) and 0.47 (inactive)
same,z-score,[9]; [17],-0.277 and -0.497
same,z-score,[10],0.59 (inactive)
same,log fold change Tl+ flux,F380Y,-0.00418 (inactive)
same,log fold change Tl+ flux,F380Y/beta1,0.00744 (inactive)
same,log fold change Tl+ flux,F380Y/beta2Delta,0.0133 (inactive)
same,log fold change Tl+ flux,F380Y/beta4,0.00267 (inactive)
same,log fold change Tl+ flux,[11],-0.0355 (inactive)
same,log fold change Tl+ flux,R275C,-0.0227 (inactive)
same,log fold change Tl+ flux,R275C/beta1,-0.0183 (inactive)
same,log fold change Tl+ flux,R275C/beta2Delta,-0.0418 (inactive)
same,log fold change Tl+ flux,R275C/beta4,-0.0138 (inactive)
same,log fold change Tl+ flux,R275C/Slo1WT/beta2,0.0382 (inactive)
CCCCc1nc(Cl)c(CO)n1Cc1ccc(-c2ccccc2-c2nnn[nH]2)cc1,parasite load remaining,[1],81.8% (inactive) and 40.5% (inactive)
same,viability,[1],76.8% and 103%
same,fluorescence ratio,[2],1.01 (inactive)
same,inhibition,[3],-1.19% (inactive)
same,inhibition,[4],2.21% (inactive)
same,fluorescence ratio,[5],0.93 (inactive)
same,z-score,[6],-0.132 (inactive)
same,mean signal,[7],250 (inactive)
same,fold change,[8]; [12],0.917 (inactive) and 0.788 (inactive)
same,fold change,[8]; [13],2.6 and 1.84
same,cell count,[8]; [14],9420 and 8200
same,cell count,[8]; [15],10300 and 10400
same,z-score,[9]; [16],-0.447 (inactive)
same,z-score,[9]; [17],-1.13
same,z-score,[10],0.965 (inactive) and 0.025 (inactive)
same,log fold change Tl+ flux,F380Y,-0.0174 (inactive)
same,log fold change Tl+ flux,F380Y/beta1,0.0224 (inactive)
same,log fold change Tl+ flux,F380Y/beta2Delta,-0.000818 (inactive)
same,log fold change Tl+ flux,F380Y/beta4,0.0154 (inactive)
same,log fold change Tl+ flux,[11],0.0245 (inactive)
same,log fold change Tl+ flux,R275C,-0.0209 (inactive)
same,log fold change Tl+ flux,R275C/beta1,0.00988 (inactive)
same,log fold change Tl+ flux,R275C/beta2Delta,0.0215 (inactive)
same,log fold change Tl+ flux,R275C/beta4,0.039 (inactive)
same,log fold change Tl+ flux,R275C/Slo1WT/beta2,-0.0136 (inactive)
CN(C)C1C(=O)C(C(N)=O)=C(O)C2(O)C(=O)C3=C(O)c4c(O)ccc(Cl)c4C(O)C3CC12 (centres undefined),parasite load remaining,[1],84.6% (inactive)
same,viability,[1],103%
same,fluorescence ratio,[2],1.05 (inactive)
same,inhibition,[3],-11.4% (inactive)
same,inhibition,[4],-1.24% (inactive)
same,fluorescence ratio,[5],0.84 (inactive)
same,mean signal,[7],261 (inactive)
same,fold change,[8]; [12],0.964 (inactive)
same,fold change,[8]; [13],1.22
same,cell count,[8]; [14],5440
same,cell count,[8]; [15],5650
same,z-score,[10],-1.45 (inactive)
same,log fold change Tl+ flux,F380Y,-0.0288 (inactive)
same,log fold change Tl+ flux,F380Y/beta1,-0.00371 (inactive)
same,log fold change Tl+ flux,F380Y/beta2Delta,-0.0136 (inactive)
same,log fold change Tl+ flux,F380Y/beta4,0.00837 (inactive)
same,log fold change Tl+ flux,[11],0.0307 (inactive)
same,log fold change Tl+ flux,R275C,-0.0571 (inactive)
same,log fold change Tl+ flux,R275C/beta1,-0.0108 (inactive)
same,log fold change Tl+ flux,R275C/beta2Delta,-0.203 (active)
same,log fold change Tl+ flux,R275C/beta4,-0.101 (inactive)
same,log fold change Tl+ flux,R275C/Slo1WT/beta2,-0.0217 (inactive)
CC(=O)CCCCn1cnc2c1c(=O)n(C)c(=O)n2C,parasite load remaining,[1],108% (inactive)
same,viability,[1],91.8%
same,fluorescence ratio,[2],1.04 (inactive)
same,inhibition,[3],-0.4% (inactive)
same,inhibition,[4],-0.1% (inactive)
same,fluorescence ratio,[5],0.95 (inactive)
same,z-score,[6],-1.78 (inactive)
same,mean signal,[7],257 (inactive)
same,fold change,[8]; [12],0.919 (inactive)
same,fold change,[8]; [13],1.72
same,cell count,[8]; [14],9610
same,cell count,[8]; [15],10500
same,z-score,[10],0.63 (inactive)
same,log fold change Tl+ flux,F380Y,-0.0664 (inactive)
same,log fold change Tl+ flux,F380Y/beta1,-0.015 (inactive)
same,log fold change Tl+ flux,F380Y/beta2Delta,-0.0429 (inactive)
same,log fold change Tl+ flux,F380Y/beta4,-0.0419 (inactive)
same,log fold change Tl+ flux,[11],0.0418 (inactive)
same,log fold change Tl+ flux,R275C,-0.00612 (inactive)
same,log fold change Tl+ flux,R275C/beta1,-0.0249 (inactive)
same,log fold change Tl+ flux,R275C/beta2Delta,0.0157 (inactive)
same,log fold change Tl+ flux,R275C/beta4,-0.0496 (inactive)
same,log fold change Tl+ flux,R275C/Slo1WT/beta2,-0.0588 (inactive)
NC(=O)c1ncn(C2OC(CO)C(O)C2O)n1 (centres undefined),parasite load remaining,[1],36.7% (inactive)
same,viability,[1],151%
same,fluorescence ratio,[2],1.01 (inactive)
same,inhibition,[3],1.36% (inactive)
same,inhibition,[4],5.62% (inactive)
same,fluorescence ratio,[5],1.05 (inactive)
same,mean signal,[7],278 (inactive)
same,fold change,[8]; [12],0.987 (inactive) and 0.921 (inactive)
same,fold change,[8]; [13],1.64 and 0.871
same,cell count,[8]; [14],9950 and 8880
same,cell count,[8]; [15],10100 and 9640
same,z-score,[9]; [16],-0.322 (inactive)
same,z-score,[9]; [17],0.486
same,z-score,[10],1.69 (inactive)
same,log fold change Tl+ flux,F380Y,-0.0109 (inactive)
same,log fold change Tl+ flux,F380Y/beta1,-0.00666 (inactive)
same,log fold change Tl+ flux,F380Y/beta2Delta,-0.00987 (inactive)
same,log fold change Tl+ flux,F380Y/beta4,0.00318 (inactive)
same,log fold change Tl+ flux,[11],-0.0406 (inactive)
same,log fold change Tl+ flux,R275C,0.0183 (inactive)
same,log fold change Tl+ flux,R275C/beta1,-0.000638 (inactive)
same,log fold change Tl+ flux,R275C/beta2Delta,-0.0258 (inactive)
same,log fold change Tl+ flux,R275C/beta4,-0.0315 (inactive)
same,log fold change Tl+ flux,R275C/Slo1WT/beta2,0.0198 (inactive)
